The values that follow come from the OligoGym collection.
Note: reference of the scale not given here.

For one assay, the target named is SHOC2. Kind of assay: pooled miR-30 sensor sort-seq; sequence = guide strand. To be noted: shRNA.
Sequence TTTGTTCTCTTCTAGATCCAAC had a sensor-assay potency score (higher = more potent) of -0.823.

As to TTGATTGTGAGCTACATCCAGC, the sensor-assay potency score (higher = more potent) was -0.412.

In turn, TTCTCTTCTAGATCCAACTCTC gave a sensor-assay potency score (higher = more potent) of -0.213.

Sequence TTTGATCGTATTGTCAACTGAA registered a sensor-assay potency score (higher = more potent) of 0.487.

Turning to TGAATTTTCACTTAGAGCCAGT, the sensor-assay potency score (higher = more potent) is -0.612.

As to TATGTGTATAGATCTCTTGGAT, the sensor-assay potency score (higher = more potent) was -0.313.

TATATCTAACTATACTACCTCT had a sensor-assay potency score (higher = more potent) of -0.42.

For TATCTAACTATACTACCTCTGT, the sensor-assay potency score (higher = more potent) was -0.264.

With TTGATCGTATTGTCAACTGAAA, the sensor-assay potency score (higher = more potent) is -1.19.

For the sequence TTGTGAGCTACATCCAGCGTAA, the sensor-assay potency score (higher = more potent) is 0.0478.

In the case of TCCAACTCTCTTAACTTCCTAA, the sensor-assay potency score (higher = more potent) was -0.798.

TTACTTAATACTTTTGCTCTGG registered a sensor-assay potency score (higher = more potent) of 0.139.

For the next assay, the target named is SHOX2. The assay is described as above. The settings on record: shRNA.
Regarding TTTATGGAGTTGATTTTCTTGT, the sensor-assay potency score (higher = more potent) was -0.402.

In turn, TTTCTACATTTAGCTCTTCGAT gave a sensor-assay potency score (higher = more potent) of -1.28.

The sequence TCCAGGGTGAAATTGGTCCGAC gave a sensor-assay potency score (higher = more potent) of -1.19.

TTCTTGCTGGTGGTCTTGGCGG yielded a sensor-assay potency score (higher = more potent) of -1.37.

TTTTCTTGTTTTCTACATTTAG yielded a sensor-assay potency score (higher = more potent) of -1.51.

Consider TTTGAAACCAAACCTGCACTCG, for which the sensor-assay potency score (higher = more potent) was -0.285.

For TTTGCGATCTTTCAGCTCCGGG, the sensor-assay potency score (higher = more potent) is -1.2.

For TTGCGATCTTTCAGCTCCGGGG, the sensor-assay potency score (higher = more potent) was -1.14.

As to TATGAGAACACCTTTATGGAGT, the sensor-assay potency score (higher = more potent) was -0.114.

In turn, TTCTACATTTAGCTCTTCGATT had a sensor-assay potency score (higher = more potent) of -0.898.

TACATTTAGCTCTTCGATTTTG: the sensor-assay potency score (higher = more potent) was -1.22.

Regarding TTCTATGCAAGAGTCCATCGTT, the sensor-assay potency score (higher = more potent) amounted to 0.114.
